The text below walks through data of PubChem BioAssay.

Structures are written as SMILES.

This test deals with wheat germ agglutinin (Triticum aestivum), Alexa647-labelled. The test is described as follows: Alexa647-WGA lectin binding to printed small molecules – biochemical, small-molecule microarray, 635/667 nm fluorescence, artefact control for SMM control-protein annotation, profiling panel (AID 1140).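 Also: score merges 667 nm feature emission with signal to noise over triplicate slides.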 Conditions: WGA-A647 binding, 635 nm fluorescence, higher = more signal.
Compound `CCOC(=O)[C@H](Cc1ccccc1)NC(=O)CCC1CC(OC(=O)NCc2cccc3ccccc23)CC2(CCCC(COC(=O)NCCc3ccccc3OC)O2)O1` (stereo not given in full) showed a composite z-score of 0.404. The figure for `O=C1C=C[C@@H](O)[C@@H]2[C@@H]3C(=O)N(c4cccc(Oc5ccccc5)c4)C(=O)[C@@H]3CC[C@@H]12` is 0.228. On to `O=C1C=C[C@@H](O)[C@@H]2[C@@H]3C(=O)N(Cc4ccccc4)C(=O)[C@@H]3CC[C@@H]12`, for which the composite z-score came out at 0.228.

Take `COC(=O)[C@H](C)NC(=O)CCC1CC(OC(=O)NCc2ccc3c(c2)OCO3)CC2(CCCC(COC(=O)NCc3ccccc3)O2)O1` (stereo not given in full): the composite z-score is 0.0082. As for `COc1ccc(COC(=O)NN=C2C[C@@H](O)[C@@H](O)[C@@H]3[C@@H]4C(=O)N(C(C)(C)C)C(=O)[C@@H]4CC[C@@H]23)cc1`, the composite z-score was found to be 0.608.
